Results on 44 compounds are retold here after PubChem BioAssay AID1851 (National Center for Advancing Translational Sciences (NCATS), 2009).

In all, about 16,000 compounds went through this assay and about 5,700 (36%) were called active. About 24% were inconclusive and are not listed. Some of the results follow. Values without a mark were called inactive. The call rests on the fitted dose curve; in most records, active means well fitted curve in the direction sought with a large enough effect; inconclusive means small, poorly fitted or top-dose-only effect, or effect the other way; inactive means no such curve, though single readings can be large or run the other way.
On the % scale 0 is the no-effect control and ±100 the full control effect.

The target of the assay is Cytochrome P450 1A2 (Homo sapiens) (UniProt P05177). The experiment in a line: Cytochrome panel assay with activity outcomes. The conditions noted are these: recombinant CYP, pro-luciferin dealkylation, luminescence, p450-cyp1a2; series mostly up to 57.1 µM; activity, negative = inhibition: at the top concentration.
Chain of Cytochrome P450 1A2 (Homo sapiens) (P05177 whole entry, looked up): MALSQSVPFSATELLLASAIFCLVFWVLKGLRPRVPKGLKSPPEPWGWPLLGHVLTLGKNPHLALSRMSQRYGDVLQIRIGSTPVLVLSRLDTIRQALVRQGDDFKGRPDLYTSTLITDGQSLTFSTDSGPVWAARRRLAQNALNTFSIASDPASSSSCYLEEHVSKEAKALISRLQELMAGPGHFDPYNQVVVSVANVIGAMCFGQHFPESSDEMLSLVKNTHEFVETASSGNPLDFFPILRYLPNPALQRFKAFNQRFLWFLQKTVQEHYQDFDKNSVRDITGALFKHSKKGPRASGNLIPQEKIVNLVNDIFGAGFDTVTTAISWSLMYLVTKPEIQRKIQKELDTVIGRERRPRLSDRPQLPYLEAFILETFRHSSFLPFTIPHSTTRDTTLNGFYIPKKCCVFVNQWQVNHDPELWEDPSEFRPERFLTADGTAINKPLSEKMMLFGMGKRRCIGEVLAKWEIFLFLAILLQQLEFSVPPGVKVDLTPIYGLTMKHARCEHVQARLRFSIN
Take `O=C(O)[C@H]1[C@H](C(=O)O)[C@H](C(=O)O)C[C@@H]1C(=O)O`: the activity, negative = inhibition is -9.47% [at 11.4 µM].
`COC(=O)c1cc(OC)c(OC)cc1NC(=O)CSc1ccc(C)cc1`: the AC50 is 1.78 µM (active).
Same read-out and setting: as for `Cc1cccc(CNc2ncncc2-c2cccc(C#N)c2)c1`, the figure is 2.51 µM (active); as for `NC(=O)c1ccc(-c2ncc(-c3ccccc3)o2)cc1`, 0.631 µM (active).
Same read-out and setting: as for `Cc1cc(-c2ccc(/C=N/n3cnnc3)o2)c([N+](=O)[O-])cc1C`, the figure is 0.316 µM (active).
For `O=C(O)CCCSc1nc2ccccc2s1`, the activity, negative = inhibition was -16.9% [at 11.4 µM].
Take `CC(C)=CCC1=C(OCC(=O)O)C(=O)c2ccccc2C1=O`: the AC50 was 0.501 µM (active).
The same measure, in the same setting: the result for `Cc1nc2cnc(Oc3cccc(Cl)c3)nc2n(CCc2ccccc2)c1=O` reads 12.6 µM (active).
Still for that read-out and setting: as for `CCOC(=O)c1ccc(NC(=O)Nc2ccc3c4c(cccc24)C(=O)N3CC)cc1`, the figure is 1.58 µM (active).
For the compound `Cc1ccc(C)c(NC(=O)c2ncn[nH]2)c1`, the AC50 is 15.8 µM (active).
`O=C1C[C@@H](O)[C@@H](O)[C@@H]2[C@H]3C(=O)N(c4ccc(F)cc4F)C(=O)[C@@H]3CC[C@H]12`: the “activity, negative = inhibition” value was 8.95% [at 11.4 µM].
The same measure, in the same setting: as for `CCS(=O)(=O)N1CCC(C(=O)NCCCOC)CC1`, the figure is 2.72%; as for `COc1ccc(-c2cc(C(=O)Nc3nc4c(C)cccc4s3)c3ccccc3n2)cc1OC`, -21.2%.
Still for that read-out and setting: as for `Cc1noc(C)c1C(=O)N1CCC[C@@]2(CCN(C(=O)Nc3cccc(F)c3)C2)C1`, the figure is -14.5%.
Take `COc1ccccc1C/C(N)=N/OC(=O)c1ccc(C)c([N+](=O)[O-])c1`: the AC50 was 14.1 µM (active).
Consider `O=C(CCN1CCN(c2ccccc2F)CC1)Nc1ccccc1F`, for which the “activity, negative = inhibition” value is -19.2%.
On the same count and under the same terms, the result for `CCOC(=O)CC1C(=O)NCCN1S(=O)(=O)c1ccc(Cl)c(Cl)c1` (centres undefined) reads -0.861%; that for `Cc1ccc(C(N)=Nc2ccccc2)cc1`, -14.7% [at 11.4 µM].
Consider `CCOc1cc(NC(=S)NCC2CCCO2)c(OCC)cc1NC(=O)c1ccccc1C` (centres undefined), for which the “activity, negative = inhibition” value was -29.8%.
Consider `CN=C1S/C(=C\c2ccc(Sc3ccc(Cl)cc3)o2)C(=O)N1C`, for which the AC50 is 3.55 µM (active).
Turning to `CCCCOc1ccc(C(=O)NCc2ccco2)cc1`, the AC50 was 1.26 µM (active).
Regarding `C=CCNc1nc(Cl)nc(Nc2ccc(OC)cc2)n1`, the AC50 was 2.51 µM (active).
Turning to `NS(=O)(=O)c1cccc2c1c([N+](=O)[O-])cc1nc(O)c(O)nc12`, the “activity, negative = inhibition” value is -10.3%.
The same measure, in the same setting: as for `CCCN1CNC(=S)N(c2cccc(C)c2C)C1`, the figure is -0.257%; as for `O=C(Nc1ccc(Br)cc1)c1ccc(CSC2=NCCS2)cc1`, -23.7%; as for `Cc1ccc(Oc2nn[nH]n2)cc1`, -8.17%.
On to `C=CCNC(=S)Nc1ccc2nc(C)c(C)nc2c1`, for which the AC50 is 4.47 µM (active).
Regarding `Cc1nc2cnc(N(C)C)nc2n(-c2ccccc2)c1=O`, the AC50 was 2 µM (active).
As to `O=C1[C@H]2[C@H]3[C@H](O)[C@H](O)C/C(=N/OCc4ccccc4)[C@@H]3CC[C@@H]2C(=O)N1C[C@@H]1CCCO1`, the activity, negative = inhibition was 1.8% [at 11.4 µM].
As to `O=S(=O)(N/N=C\c1ccc2c(c1)OCO2)c1ccc(Cl)cc1`, the AC50 was 10 µM (active).
With `COC(=O)[C@H]1C[C@@H]1[C@H](NC(=O)c1ccccc1)c1ccccc1`, the AC50 is 15.8 µM (active).
Consider `Cc1ccc(/S(C)=N/S(=O)(=O)c2ccc(C)cc2)cc1` (centres undefined), for which the AC50 entry was “inactive”.
The same measure, in the same setting: the result for `Cc1cccc(N=C2NN=C(c3ccc4c(c3)OCCO4)CS2)c1` reads 14.1 µM (active); that for `COc1cccc(-c2cc(=O)c3ccccc3o2)c1N`, 0.2 µM (active).
For `CCOC(=O)c1ccc(N2C(=O)CC(Nc3ccc(CCO)cc3)C2=O)cc1` (centres undefined), the “activity, negative = inhibition” value is 6.03%.
In the case of `Cc1cnc(CNc2ncncc2-c2ccccc2C#N)cn1`, the concentration at half-maximal activity (AC50) is 0.251 µM (active).
With `CCC(CC)C(=O)NCCN1CCN(C(=O)C(CC)CC)CC1`, the “activity, negative = inhibition” value was 4.35%.
As for `CCNc1ncc2nc(-c3cccs3)c(=O)n(C)c2n1`, the AC50 is 1.58 µM (active).
Same read-out and setting: as for `Oc1cccc(-c2nc3c4c(ncn3n2)-c2ccccc2CC42CCCC2)c1`, the figure is 10 µM (active).
`Cc1ccccc1OCC(=O)Nc1sc(C(=O)Nc2cccc(C)c2C)c(C)c1C#N`: the “activity, negative = inhibition” value is 7.9%.
In the case of `Cc1ccccc1-c1cncnc1NCc1ccccc1`, the AC50 is 12.6 µM (active).
With `O=C1C(=O)N(c2cccc(Cl)c2)C(c2ccccc2[N+](=O)[O-])/C1=C(\O)c1ccccc1` (centres undefined), the “activity, negative = inhibition” value is -19.7%.
Consider `O=C1CCC[C@@H](C(C(=O)OCc2ccccc2)C(=O)OCc2ccccc2)C1`, for which the activity, negative = inhibition was -9.68% [at 11.4 µM].
On the same count and under the same terms, as for `CC(=O)N1CCC2(CC1)CN(C(c1ccccc1)c1ccccc1)C2`, the figure is 1.33%.

For orientation: AC50 means the midpoint of the concentration-response curve, whichever way the signal moves.
